Bioassay records from PubChem.
GDH-TPI counter-1: inhibits GDH-TPI coupling enzymes, artifact for Mtb FBA screen; GDH-TPI coupled enzyme counterscreen, NADH absorbance; inhibition, % at 4.8 µM; actives 1.2% (n = 360,000); AID 588335; in the data active means inhibition above about 30%;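 further: 0% = DMSO wells and 100% = wells lacking the enzyme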
Rv3671c inh: inhibitors of M. tuberculosis serine protease Rv3671c; P9WHR9; inhibition, % at 5.96 µM; actives 0.048% (n = 320,000); AID 2606; in the data active means inhibition above about 38%;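 further: extracellular domain of Rv3671c used as enzyme; 0% = enzyme with DMSO and 100% = no enzyme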
BH1578 lux ind: quorum light induction in luxS cqsA deficient V. cholerae. V. cholerae BH1578 lux reporter, luminescence, 6 h. activation, % at 18.7 µM. actives 0.16% (n = 350,000). AID 588436; in the data active means activation mostly above about 9.7%, no sharp cut-off
FBA Mtb inh: Mtb fructose-bisphosphate aldolase inhibition. AID 588726. actives 2.3% (n = 360,000). inhibition, % at 1 µM. P9WQA3. purified M. tuberculosis FBA, fluorescence read-out;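 further: 0% = vehicle and 100% = reference inhibitor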
RecA splice inh: blocks M. tuberculosis RecA intein splicing; P9WHJ3; cell-free RecA intein splicing, fluorescence; inhibition, % (test concentration not listed); actives 0.75% (n = 290,000); in the data active means inhibition above about 30%;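 further: 0% = vehicle wells and 100% = reference inhibitor control wells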
Target sequence (P9WHJ3 whole entry, looked up, canonical isoform): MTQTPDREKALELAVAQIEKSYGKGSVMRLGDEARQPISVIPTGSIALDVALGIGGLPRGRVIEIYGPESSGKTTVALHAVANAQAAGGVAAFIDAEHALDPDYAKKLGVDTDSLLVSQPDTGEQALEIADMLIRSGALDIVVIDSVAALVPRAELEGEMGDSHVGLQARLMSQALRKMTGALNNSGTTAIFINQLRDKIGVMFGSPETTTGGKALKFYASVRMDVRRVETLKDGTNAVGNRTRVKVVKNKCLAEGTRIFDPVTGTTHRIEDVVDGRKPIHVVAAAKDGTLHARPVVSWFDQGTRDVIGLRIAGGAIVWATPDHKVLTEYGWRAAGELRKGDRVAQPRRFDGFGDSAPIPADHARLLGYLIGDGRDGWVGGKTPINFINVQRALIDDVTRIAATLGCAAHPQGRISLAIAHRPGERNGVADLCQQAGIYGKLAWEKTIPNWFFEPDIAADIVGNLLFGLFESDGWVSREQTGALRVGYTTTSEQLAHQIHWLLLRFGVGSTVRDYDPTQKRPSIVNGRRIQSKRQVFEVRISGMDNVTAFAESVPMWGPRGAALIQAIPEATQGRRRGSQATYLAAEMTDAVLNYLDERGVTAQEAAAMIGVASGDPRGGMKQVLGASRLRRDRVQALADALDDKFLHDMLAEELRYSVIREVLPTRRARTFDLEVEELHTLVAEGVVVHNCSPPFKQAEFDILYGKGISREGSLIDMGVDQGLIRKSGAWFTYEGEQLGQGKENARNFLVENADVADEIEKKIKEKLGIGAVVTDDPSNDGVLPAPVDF
UGM FP inh: Mtb UDP-galactopyranose mutase inhibition | purified UGM, fluorescence polarization probe displacement | AID 504406 | inhibition, % at 10 µM | actives 0.06% (n = 320,000) | P9WIQ1; in the data active means inhibition above about 10%, passing the limit was not always enough
Mtb FBA inh conf: Mtb FBA inhibition, confirmed; shares compounds with FBA Mtb inh; purified M. tuberculosis FBA, fluorescence read-out; inhibition, % at 1 µM; actives 78% (n = 5,600);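 further: 0% = vehicle wells and 100% = reference inhibitor wells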
GDH-TPI counter-2: counter-screen for M. tuberculosis FBA inhibitors: GDH-TPI coupled enzyme inhibition; AID 652141; inhibition, % at 1 µM; actives 81% (n = 5,600); shares compounds with FBA Mtb inh; GDH-TPI coupled enzyme counterscreen, fluorescence; in the data active means inhibition above about 10%
The depositor's hits bear a star; i = inactive; . = not tested or not shown; + = active, no number. The list is not random: actives were taken first. Their share in the collection is about 4.1%. Unless noted, no stated cut-off is given here; in the data, active means inhibition above about 27%; inactive means the rest.

SMILES	GDH-TPI counter-1	Rv3671c inh	BH1578 lux ind	FBA Mtb inh	RecA splice inh	UGM FP inh	Mtb FBA inh conf	GDH-TPI counter-2
Cc1ccn2c(NC3CCCCC3)c(-c3cccc(-c4cccc(Cl)c4)c3)nc2c1	16	-1	-1	33*	21	3	113*	101*
CCC(=O)Nc1nnc(-c2cccs2)s1	0	2	i	27*	-2	0	0	-4
COc1cc(/C=C2\C(=O)ON=C2c2ccc(Cl)cc2)ccc1O	.	-1	.	.	25	2	.	.
CCN(CC(=O)Nc1ccc2c(c1)OCCO2)S(=O)(=O)c1cccs1	0	-3	i	39*	2	-1	75*	71*
CCn1cc(CCC(=O)O)c(C)n1	2	5	-1	0	-1	5	.	.
Cc1nc(C(F)(F)F)ccc1C(=O)N1CCC1(C)C(=O)NS(=O)(=O)c1cccc(F)c1 (stereo unspecified)	-3	.	-2	1	.	.	.	.
COc1cccc(NC(=O)C2CCCO2)c1 (stereo unspecified)	-8	-3	-1	-3	1	-4	.	.
COc1ccc(CNC(=O)C2Cc3c(-c4ccccc4)ccnc3O2)cc1OC (stereo unspecified)	5	.	-1	1	.	.	.	.
Cc1c(OC(C)C(=O)NCc2ccccn2)ccc2c3c(c(=O)oc12)CCCC3 (stereo unspecified)	3	-7	0	68*	2	1	3	1
Cn1c(N)c(C(=O)COC(=O)/C=C/c2ccc(Cl)c(Cl)c2)c(=O)n(C)c1=O	-2	33	-1	-3	.	-2	.	.
c1ccc(-n2c(-c3cccs3)nc3nc4ccccc4nc32)cc1	1	-8	0	96*	-4	0	+	+
N#CC1(C#N)C(c2ccccc2)OC23CCCCC2C1(C#N)C(=N)O3 (stereo unspecified)	0	0	0	75*	-311	5	58*	64*
O=C(N/N=C/c1cccnc1)c1ccc([N+](=O)[O-])cc1	24	5	0	-3	-5	1	.	.
Cc1ccc(CNc2nc3cc(-c4ccccc4)sc3c(=O)n2C)c(C)c1	5	.	0	-1	.	.	.	.
CCc1c(C)c2ccc(OCC(=O)N(C)C)c(C)c2oc1=O	3	6	-2	76*	.	0	+	+
CCOc1ccccc1NC(=O)C1CCCN1S(=O)(=O)c1ccccc1C(F)(F)F (stereo unspecified)	0	-1	3	-2	.	.	.	.
CC1=C(C(=O)N(C(C)C)C(C)C)CC(CC(=O)NC2CCCCC2)C(=O)N1Cc1ccc(C(C)(C)C)cc1 (stereo unspecified)	.	.	.	0	.	.	.	.
COc1cc(NC(=O)Cc2ccc(F)cc2)cc(OC)c1OC	-2	-7	4	-3	-1	-3	.	.
COc1cccc(/C=N/c2oc(-c3ccccc3)cc2C#N)c1O	-2	8	i	54*	4	-1	7	2
Cc1cc(N2CCCC2)nc2ccc(NC(=S)NC(C)C)cc12	18	6	i	31*	-6	2	24	16*
Cc1cc(OCC(=O)Nc2ccc(CCO)cc2)c2c(C)c(C)c(=O)oc2c1	7	-7	-1	33*	0	2	1	-3
CN1CCSc2ccc(C(=O)NCc3ccccc3)cc21	18	4	i	96*	-6	3	+	167*
Cc1ccc2[nH]c(CSc3ccccc3)cc(=O)c2c1	15	1	i	1	-1	0	.	.
c1ccc(COn2c(-c3ccccc3)nc3c2CCc2nonc2-3)cc1	0	2	-1	53*	-1	0	107*	93*
CN(C)C=C1C(=O)c2ccccc2C1=O	9	-9	i	3	4	2	.	.
SMILES	GDH-TPI counter-1	Rv3671c inh	BH1578 lux ind	FBA Mtb inh	RecA splice inh	UGM FP inh	Mtb FBA inh conf	GDH-TPI counter-2
COC(=O)C1=CN(CC2CCCO2)C=C(C(=O)OC)C1c1cc(OC)c(OC)c(OC)c1 (stereo unspecified)	18	-5	0	52*	-76	0	0	-5
COc1cc2c(cc1OC)C1CCN3C(=O)CCC3N1CC2 (stereo unspecified)	9	.	i	5	.	.	.	.
Cc1ccc(Cn2c(=N)c(C(=O)NC3CCCC3)cc3c(=O)n4ccccc4nc32)cc1	9	-7	i	53*	0	2	99*	98*
COCCN1CC(O)=C(c2nc3ccccc3c(=O)[nH]2)C1=N	20	-4	i	46*	-1	1	.	+
CN(CC(=O)Nc1c(Cl)cccc1Cl)C(=O)CNC(=O)c1ccco1	2	1	1	0	.	-2	.	.
Cc1ccc(-c2cc(C(F)(F)F)c(C#N)c(SCCC#N)n2)o1	6	-4	i	31*	-4	3	159*	153*
COc1ccc(-c2nc3ccc([N+](=O)[O-])cc3[nH]2)cc1	19	-9	-1	-4	2	0	.	.
COC(=O)[C@]1(C)N[C@H](CN(C)C(=O)NC(C)C)[C@@H]2C(=O)N(C)C(=O)[C@@H]21	5	-2	5	-2	.	-2	.	.
CCOC(=O)C(NC(=O)CCC(=O)Nc1ccc(S(N)(=O)=O)cc1)C(O)c1ccccc1 (stereo unspecified)	.	.	6	.	2	.	.	.
COc1ccc(-c2c(C)oc3c(CN4CCOCC4)c(O)ccc3c2=O)cc1	10	11	0	104*	-1	-1	60*	51*
COc1ccccc1N1C(=O)C(Cl)=C(N2CCCC2)C1=O	11	-6	i	-2	-1	0	.	.
Cc1cc(OCC(=O)N2C[C@H]3C[C@@H](C2)c2cccc(=O)n2C3)c2c(C)c(C)c(=O)oc2c1	9	-2	-1	40*	.	-1	39*	23*
COc1ccc2[nH]c(=O)c(CN(Cc3ccco3)Cc3nnnn3Cc3ccccc3)cc2c1	5	-18	13	10	-4	4	.	.
Cn1nc(C(=O)Nc2ccccc2)c2c1-c1ccccc1S(=O)(=O)C2	-3	-10	-2	1	0	0	.	.
N#Cc1nc(-c2ccccc2)oc1NCc1ccco1	17	8	0	101*	1	-1	59*	50*
COC(=O)c1sc2cnccc2c1N	14	-7	i	110*	-94	1	91*	85*
O=C(Cc1ccccc1)Nc1cccc(-c2nnc(-c3ccco3)o2)c1	5	-13	-1	32*	1	-4	38*	35*
CC(C)CNC(=O)/C(C#N)=C1\N=C(NC(=O)c2ccco2)c2ccccc21	29	8	3	-2	1	0	.	.
